In PubChem BioAssay (NCATS):
Records with an inconclusive call do not appear. A call without a number means that no potency is given here. Activity calls are given as the source filed them. Calls come from the whole dose curve; as a rule, active = well fitted curve in the direction sought with a large enough effect; inconclusive = small, poorly fitted or top-dose-only effect, or another doubt; inactive = no such curve, though single readings can be large; an effect the other way counts as inactive or inconclusive.

What follows are compounds tested against Aldehyde dehydrogenase, mitochondrial (Homo sapiens) (UniProt P05091) (assay: qHTS for Inhibitors of the Aldehyde Dehydrogenase Family (ALDH2) Primary screen (AID 2061308; note: nearly all actives have a fitted effect of over 55% in size)). Details: ALDH2 enzyme inhibition qHTS, 1536-well; series mostly up to 56 µM.

SMILES | Potency
Cc1cc2c(s1)c1cnn(Cc3cc(F)ccc3C)c(=O)c1n2C | inactive
Cc1ccsc1CN(C)c1ncnc2ccc(-c3ccc([C@@H](C)O)o3)cc12 | inactive
CCOC(=O)c1ccc(-c2ccc3ncnc(N(C)Cc4sccc4C)c3c2)o1 | inactive
Cc1cnc(-c2ccccc2C(C)C)nc1NCc1ccc(C#N)cc1 | inactive
Cc1ccc(-c2cc(C(=O)Nc3ccc(-n4cccn4)cc3)c3ccccc3n2)cc1C | inactive
O=C(Nc1ccc(F)nc1)Nc1nnc(-c2ccncc2)s1 | inactive
O=C(CNC(=O)C1CCCCC1)OC(C(=O)c1ccccc1)c1ccccc1 (configuration not stated) | inactive
COc1ccc(OC2=NS(=O)(=O)c3ccccc32)cc1 | inactive
Cc1cc(N[S+](=O)([O-])c2ccc(NC(=O)Cc3ccc(Cl)nc3)cc2)no1 | inactive
Brc1cnc2nc(SCc3ccncc3)[nH]c2c1 | inactive
O=c1c2ccccc2nc2sc(NCc3ccc(Oc4ccccc4)cc3)nn12 | inactive
CCCn1c(-c2ccc(F)cc2)nc2c(NCCN3CCOCC3)nc(C)nc21 | inactive
CCC(=O)NC(c1ccco1)c1cc(Cl)c2cccnc2c1O (configuration not stated) | inactive
CC1=C(C(=O)Nc2nc3ccccc3s2)C(c2[nH]ncc2Cl)N=C(Nc2nc3ccccc3o2)N1 (configuration not stated) | inactive
CCCn1c(-c2ccc(F)cc2)nc2c(NCCCCN3CCCC3)nc(C)nc21 | inactive
COc1cccc(NC(=O)c2cc(-c3ccc(C)c(C)c3)nc3ccccc23)c1 | inactive
Cc1ccc(S(=O)(=O)Nc2cnccc2C(=O)Nc2nc(-c3cccc(F)c3)cs2)cc1 | inactive
CO[C@H]1/C=C/[C@@](C)(O)/C=C/C(=O)O[C@H](C)[C@@H](C)CC/C=C/1C | inactive
COc1ccccc1CNC(=O)Nc1nnc(-c2ccncc2)s1 | inactive
CCN1CCCC1Cn1c(-c2ccccc2)nc2c(N(CCOC)CCOC)nc(C)nc21 (configuration not stated) | inactive
COc1cc(O)c(C(CC(=O)N2CC(C)CC(C)C2)c2ccc3c(c2)OCCO3)c(OC)c1 (configuration not stated) | inactive
O=C(O)c1ccc(O)c2ncc(NC3CCNCC3)cc12 | inactive
CCCCNc1nc(C)nc2c1nc(-c1ccccc1)n2CCCN(C)C | inactive

The compounds below were run against Retinaldehyde dehydrogenase 3 (Homo sapiens) (UniProt P47895) (assay: qHTS for Inhibitors of the Aldehyde Dehydrogenase Family (ALDH1A3) Primary screen (AID 2061315)). Details: ALDH inhibition qHTS; series mostly up to 56 µM.

SMILES | Potency
O=C(Nc1cc(C(F)(F)F)ccc1Cl)C(O)Cc1ccccc1 (configuration not stated) | inactive
CC(C)c1cccc2c(-c3ccccc3)cc(-c3ccc(-c4ccc(C(=O)O)cc4)[nH]3)nc12 | inactive
COC(=O)c1ccccc1NC(=O)c1ccccc1OC(F)F | inactive
COc1ccc(OC)c(C2=Nn3c(nnc3-c3ccc(OC)c(OC)c3)SC2)c1 | inactive
CC1(C)CC[C@]2(C(=O)O)CC[C@]3(C)C(=CCC4[C@@]5(C)C[C@@H](O)[C@H](O)[C@@](C)(CO)C5CC[C@]43C)C2C1 (some centres not stated) | inactive
O=C(Nc1nnc(-c2ccncc2)s1)Nc1cc(C(F)(F)F)ccc1F | inactive
CCOc1ccc(CCNC(=O)C2=C(C)OCCO2)cc1OCC | inactive
CCCCNc1nc(C)nc2c1nc(-c1ccccc1)n2CC(C)(C)CN(C)C | inactive
COc1ccc(-c2nnc3n2N=C(c2ccccc2OC)CS3)c(OC)c1 | inactive
O=C(Cn1nc(-c2ccc3c(c2)OCO3)ccc1=O)NCCc1ccccc1 | inactive
Cc1cc(C)nc(NC(=S)N2CCN(c3nccc4occc34)CC2)c1 | inactive
CCC(=O)NC(C)c1cc(Cl)c2cccnc2c1O (configuration not stated) | inactive
COc1cccc(C2=Nn3c(nnc3-c3cc(OC)ccc3OC)SC2)c1 | inactive
CSc1ccccc1-c1ncc(C)c(NCc2ccc(-c3cccnc3)cc2)n1 | inactive
Oc1ccc(-c2ccccc2F)c2cccnc12 | inactive
Cc1nc(CN=C2NC3=C(C(=O)CCC3)C(c3[nH]ncc3Cl)N2)cs1 (configuration not stated) | inactive
COc1cc(O)c(C(CC(=O)N2CCCC(C)(C)C2)c2ccc3c(c2)OCO3)c(OC)c1 (configuration not stated) | inactive
Cc1cc2c(s1)c1cnn(Cc3cc(F)ccc3C)c(=O)c1n2C | inactive
Cc1ccsc1CN(C)c1ncnc2ccc(-c3ccc([C@@H](C)O)o3)cc12 | inactive
CCOC(=O)c1ccc(-c2ccc3ncnc(N(C)Cc4sccc4C)c3c2)o1 | inactive
Cc1cnc(-c2ccccc2C(C)C)nc1NCc1ccc(C#N)cc1 | inactive
Cc1ccc(-c2cc(C(=O)Nc3ccc(-n4cccn4)cc3)c3ccccc3n2)cc1C | inactive
O=C(Nc1ccc(F)nc1)Nc1nnc(-c2ccncc2)s1 | inactive
O=C(CNC(=O)C1CCCCC1)OC(C(=O)c1ccccc1)c1ccccc1 (configuration not stated) | inactive
